Data as given in PubChem BioAssay (EPA / NIEHS).
“And” between values parts separate entries of the source, which are not always exact repeats. Identical values can stand only once. Records with an inconclusive call do not appear. More than one record can exist for a structure, and the calls need not agree. The source made the active and inactive calls. Rule for the calls: active = hit-call score of the fitted dose curve at least 0.9, where 1 is the maximum; inconclusive = response in the unintended direction; inactive = score below 0.9.

Legend:
[1] = TOX21_p53_BLA_p2_viability: Viability Assessment in the Tox21 HCT-116 p53 Agonism Beta-lactamase Assay, Phase 2 (AID 2283591);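 note: compound exposure lasted 16 h at 37 °C; actives lower the ATP signal meaning cytotoxicity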
Summary of the method: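 HCT116 p53-bla cells, 4000/well, dosed after 5 h plating (217-fold dilution of DMSO stocks) and incubated 16 h at 37C. Viability taken as cellular ATP by CellTiter-Glo luminescence after 30 min RT; signal loss marks cytotoxicity.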

[2] = target: Cellular tumor antigen p53 (Homo sapiens) (UniProt P04637); assay: TOX21_p53_BLA_p3_ratio: Tox21 HCT-116 p53 Agonism Beta-lactamase Assay, Ratio, Phase 3 (AID 2283596)
Summary of the method: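 HCT116 p53-bla cells (4000/well) given compound in DMSO (217-fold dilution) after 5 h, incubated 16 h at 37C. CCF4-AM substrate 2 h at room temperature; 460/530 nm emission ratio, gain fitted against DMSO.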

[3] = target: Cellular tumor antigen p53 (Homo sapiens) (UniProt P04637); assay: TOX21_p53_BLA_p5_ratio: Tox21 HCT-116 p53 Agonism Beta-lactamase Assay, Ratio, Phase 5 (AID 2283599)
Summary of the method: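 HCT-116 p53-bla cells (4000/well) plated 5 h, dosed with compound (217-fold DMSO dilution) for 16 h at 37 C; CCF4-AM substrate 2 h at room temperature. Activity is the 460/530 nm emission ratio (405 nm excitation), fitted in gain-of-signal direction versus DMSO.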

[4] = target: Cellular tumor antigen p53 (Homo sapiens) (UniProt P04637); assay: TOX21_p53_BLA_p4_ratio: Tox21 HCT-116 p53 Agonism Beta-lactamase Assay, Ratio, Phase 4 (AID 2283601)
Summary of the method: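 HCT-116 p53 beta-lactamase reporter cells (4000/well) preincubated 5 h, then compound (217-fold dilution of DMSO stock) for 16 h at 37C. CCF4-AM substrate added 2 h at room temperature; 460/530 nm emission ratio fitted upward versus DMSO.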

[5] = TOX21_p53_BLA_p3_viability: Viability Assessment in the Tox21 HCT-116 p53 Agonism Beta-lactamase Assay, Phase 3 (AID 2283593);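 note: cells exposed to compound for 16 h before reading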
Summary of the method: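 HCT116 cells, 4000/well, dosed 5 h after plating by pin transfer (217-fold dilution from DMSO stock) and incubated 16 h at 37C, 5% CO2. Viability read as ATP luminescence with CellTiter-Glo after 30 min at room temperature.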

[6] = TOX21_p53_BLA_p4_viability: Viability Assessment in the Tox21 HCT-116 p53 Agonism Beta-lactamase Assay, Phase 4 (AID 2283597);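 note: hits lower the luminescence signal meaning cytotoxicity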
Summary of the method: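 Luminescent ATP readout (CellTiter-Glo, 30 min, room temperature) in the same wells as the p53 bla ratio. HCT116 cells were treated for 16 h at 37C with DMSO-dissolved compounds.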

[7] = TOX21_p53_BLA_p5_viability: Viability Assessment in the Tox21 HCT-116 p53 Agonism Beta-lactamase Assay, Phase 5 (AID 2283600)
Summary of the method: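 Seeded cells (4000/well) settle 5 h before compound addition. Plates then incubate 16 h at 37C, receive FRET substrate for 2 h, and finally CellTiter-Glo, with luminescence measured after a 30 min room-temperature incubation.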

[8] = Tanguay_ZF_120hpf_MORT_legacy: (Legacy) Oregon State University Tanguay Lab 120 Hour Post-fertilization zebrafish Assay for Mortality (AID 2283633);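 for AC50: fitted as increase in binary mortality versus DMSO negative control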
Summary of the method: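 Single dechorionated Tropical 5D embryos were held with test chemical (0.64% DMSO final) from 6 to 120 hpf at 28C under foil. Deaths at 24 or 120 hpf were recorded as binary calls, analysed for increase over DMSO controls.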

[9] = Tanguay_ZF_120hpf_YSE_legacy: (Legacy) Oregon State University Tanguay Lab 120 Hour Post-fertilization zebrafish Assay for Yolk Sac Edema (AID 2283634)
Summary of the method: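 Single dechorionated embryos were held in sealed plates at 28C with test chemical (0.64% DMSO final) from 6 hpf until 120 hpf. Edema of the yolk sac was then recorded as a binary endpoint; non-mortality endpoints were skipped for dead embryos.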

[10] = target: Cellular tumor antigen p53 (Homo sapiens) (UniProt P04637); assay: TOX21_p53_BLA_p2_ratio: Tox21 HCT-116 p53 Agonism Beta-lactamase Assay, Ratio, Phase 2 (AID 2283592)
Summary of the method: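 Human colon HCT116 cells with an inducible p53 beta-lactamase reporter are exposed to test chemicals for 16 h at 37C. Reporter induction is read as the 460/530 nm emission ratio after CCF4-AM loading, normalized to DMSO.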

Measured: AC50

Chain of Cellular tumor antigen p53 (Homo sapiens) (P04637 whole entry, looked up): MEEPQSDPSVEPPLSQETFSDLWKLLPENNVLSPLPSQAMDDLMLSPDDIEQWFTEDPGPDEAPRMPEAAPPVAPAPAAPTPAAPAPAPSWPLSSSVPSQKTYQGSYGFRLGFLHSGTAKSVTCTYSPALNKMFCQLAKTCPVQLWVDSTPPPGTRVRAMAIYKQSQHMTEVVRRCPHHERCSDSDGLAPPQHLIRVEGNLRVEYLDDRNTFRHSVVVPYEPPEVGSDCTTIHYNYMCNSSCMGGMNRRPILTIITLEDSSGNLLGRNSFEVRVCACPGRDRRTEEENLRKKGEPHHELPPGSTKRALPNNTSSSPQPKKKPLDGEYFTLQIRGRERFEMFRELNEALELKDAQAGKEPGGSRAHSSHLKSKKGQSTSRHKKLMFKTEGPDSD

O=C(Cc1ccccc1)c1ccccc1
inactive: [1] | [2] | [3] | [4]

C=CC(=O)OCCCCCC(C)C
inactive: [1] | [5] | [2] | [6] | [3] | [7] | [4] | [8] | [9]

ClC1=C(Cl)[C@]2(Cl)[C@H]3[C@H]([C@H]4C=C[C@H]3C4)[C@@]1(Cl)C2(Cl)Cl
inactive: [1] | [5] | [6] | [3] | [7] | [4]

ClCCBr
inactive: [1] | [5] | [2] | [6] | [3] | [7] | [4]

C[C@H]1CCCC(=O)CCC/C=C/c2cc(O)cc(O)c2C(=O)O1
active: [10] 11.7 µM | [2] 12.3 µM and 15.8 µM | [3] 11.7 µM | [4] 8.07 µM and 12.3 µM
inactive: [10] | [5] | [6] | [3] | [7]

COc1ccc(C=O)cc1
inactive: [1] | [2] | [6] | [3] | [4]

Cn1sc(Cl)cc1=O
active: [5] 29.8 µM | [8] 25.7 µM
inactive: [1] | [5] | [2] | [3] | [7] | [4]

C=C(C)C(=O)[O][Sn]([CH2]CCC)([CH2]CCC)[CH2]CCC
inactive: [9]
active: [1] 1.88 µM | [5] 1.18 µM | [2] 17.5 µM | [6] 1.5 µM | [3] 35.9 µM | [7] 1.74 µM | [4] 28.7 µM | [8] 1.77 µM

N#Cc1ccccn1
inactive: [1] | [2] | [6] | [3] | [7] | [4]

O=C(O)C(Cl)(Cl)Cl
inactive: [1] | [5] | [2] | [6] | [3] | [7] | [4] | [8] | [9]

NC(=O)CF
inactive: [1] | [2] | [6]

ClCC(Cl)CCl
inactive: [1] | [5] | [2] | [6] | [3] | [7] | [4] | [8]

CCOC(=O)Nc1cccc(OC(=O)Nc2ccccc2)c1
inactive: [1] | [6] | [7]

COP(=S)(OC)Oc1ccc(S(=O)(=O)N(C)C)cc1
inactive: [1] | [5] | [2] | [6] | [3] | [7] | [4]

CCC(=O)c1ccccc1
inactive: [1] | [10] | [6] | [3] | [7]

CC(C)C1CCC(Cc2ccc(Cl)cc2)C1(O)Cn1cncn1 (centres undefined)
active: [10] 67.8 µM | [5] 45.7 µM | [2] 85.6 µM | [6] 45.7 µM | [3] 82.8 µM | [7] 71.1 µM | [4] 88.7 µM

O=C(Nc1ccc2[nH]ccc2c1)c1cc2cc(F)ccc2n1Cc1cccc(F)c1
active: [10] 59.4 µM | [2] 86.7 µM | [6] 46.1 µM | [3] 83.2 µM | [4] 42.2 µM
inactive: [5] | [7] | [8] | [9]

CC(C)OC(=O)Nc1ccccc1
inactive: [10] | [5] | [2] | [3] | [4]

COP(=S)(OC)Oc1cc(Cl)c(Cl)cc1Cl
inactive: [10] | [5] | [2] | [6] | [3] | [7] | [4]

COc1cc2c(cc1OC)[C@@]13CCN4CC5=CCO[C@H]6CC(=O)N2[C@H]1[C@H]6[C@H]5C[C@H]43
inactive: [10] | [5] | [2] | [6] | [3] | [7] | [4]

C[C@]12CCC(=O)C[C@@H]1CC[C@@H]1[C@@H]2CC[C@]2(C)[C@@H](O)CC[C@@H]12
inactive: [10] | [5] | [2] | [6] | [3] | [7] | [4] | [8] | [9]

CCC[CH2][Sn]([Cl])([Cl])[Cl]
inactive: [10] | [2] | [3] | [7] | [4]

ClCc1cccnc1
inactive: [10] | [2] | [3] | [7]

C=C(C)C#N
inactive: [10] | [5] | [2] | [6] | [3] | [7] | [4]

CN(C)P(=O)(N(C)C)N(C)C
inactive: [10] | [2] | [6] | [3] | [7] | [4]

CCOC(=O)/C=C(C)/C=C/C[C@@H](C)CCCC(C)C
active: [5] 58.3 µM
inactive: [10] | [2] | [6] | [3] | [7] | [4]

CC(C)OC(=S)S
inactive: [10] | [2] | [6] | [3] | [7]

Oc1ccc(-c2ccccc2)cc1
inactive: [10] | [5] | [2] | [6] | [3] | [7] | [4]

CCC[CH2][Sn]([CH2]CCC)([CH2]CCC)[O]C(=O)c1ccccc1
active: [10] 23.9 µM | [5] 2.09 µM | [2] 24.4 µM | [6] 0.953 µM | [3] 24.7 µM | [7] 1.77 µM | [4] 27.2 µM

O=[N+]([O-])c1ccc2c3c(cccc13)CC2
inactive: [10] | [5] | [2] | [3] | [4]

CC12CC1(C)C(=O)N(c1cc(Cl)cc(Cl)c1)C2=O (centres undefined)
inactive: [10] | [5] | [2] | [6] | [3] | [7] | [4] | [8] | [9]

[O-][Cl+2]([O-])O
inactive: [10] | [5] | [2] | [6] | [3] | [7] | [4]

CCCCP(CCCC)CCCC
inactive: [10] | [5] | [2] | [6] | [7] | [4]

ClC1(Cl)C2(Cl)C3(Cl)C4(Cl)C(Cl)(Cl)C5(Cl)C3(Cl)C1(Cl)C5(Cl)C24Cl (centres undefined)
inactive: [10] | [5] | [6] | [7] | [4] | [8] | [9]

CNC
inactive: [10] | [5] | [2] | [6] | [3] | [7] | [4]

Cc1ccccc1N
inactive: [10] | [5] | [2] | [6] | [3] | [7] | [4] | [8] | [9]

O=C(O)C(F)(F)C(F)(F)C(F)(F)C(F)(F)C(F)(F)C(F)(F)C(F)(F)C(F)(F)C(F)(F)C(F)(F)F
inactive: [10] | [2] | [3] | [7] | [4] | [8] | [9]

OCC(O)CCl (centres undefined)
inactive: [10] | [5] | [2] | [6] | [3] | [7] | [4]

CC(=O)OC(c1ccccc1)C(Cl)(Cl)Cl (centres undefined)
inactive: [10] | [5] | [2] | [6] | [3] | [4]

Cc1ccccc1C(=O)Nc1cccc(OC(C)C)c1
inactive: [10] | [5] | [6] | [3] | [7] | [4]

Nc1ccc(N=Nc2ccc(-c3ccc(N=Nc4c(S(=O)(=O)O)cc5cc(S(=O)(=O)O)c(N=Nc6ccccc6)c(O)c5c4N)cc3)cc2)c(N)c1
inactive: [10] | [5] | [2] | [6] | [3] | [4]

Clc1nc(Cl)nc(Cl)n1
inactive: [10] | [5] | [2] | [6] | [3] | [7] | [4]

Cl/C=C\C[N+]12CN3CN(CN(C3)C1)C2
inactive: [10] | [5] | [2] | [3] | [4]

CC(C)(OO)c1ccccc1
inactive: [10] | [5] | [2] | [3] | [4] | [8] | [9]

CCOP(=S)(OCC)SCSP(=S)(OCC)OCC
inactive: [10] | [5] | [6] | [3] | [7] | [4] | [8] | [9]

COc1ccccc1OC
inactive: [10] | [5] | [2] | [6] | [3] | [4]

COC(=O)Cc1ccccc1
inactive: [2] | [4]

CCOP(OCC)OCC
inactive: [5] | [2] | [6] | [3] | [4]

O=c1[nH]c(=O)[nH]c(=O)[nH]1
inactive: [5] | [2] | [6] | [3] | [4] | [8] | [9]

O=C1C(Cl)=C(Cl)C(=O)c2ccccc21
inactive: [7] | [4]
active: [5] 30.9 µM and 46.2 µM | [2] 54.1 µM and 67.3 µM | [6] 14.5 µM and 14.4 µM | [3] 63.4 µM and 19.6 µM | [7] 57.7 µM | [4] 17.1 µM

COc1cc(OC)nc(NC(=O)NS(=O)(=O)c2ncccc2C(=O)N(C)C)n1
inactive: [2] | [6] | [3] | [7] | [4]

CC(C#N)CCC#N (centres undefined)
inactive: [5] | [2] | [6] | [3] | [7] | [4]

CN(C)N=O
inactive: [5] | [2] | [6] | [3] | [7] | [4] | [8] | [9]

O=P(O)(O)CN(CP(=O)(O)O)CP(=O)(O)O
inactive: [5] | [2] | [4]
